Measured values taken from PubChem BioAssay (NCATS).
A number with no mark means an inactive call. Records with an inconclusive call do not appear. Where a call stands in place of a potency, no number is given. Active and inactive are the calls of the source. The call rests on the fitted dose curve; in most records, active means well fitted curve in the direction sought with a large enough effect; inconclusive means small, poorly fitted or top-dose-only effect, or another doubt; inactive means no such curve, though single readings can be large; an effect the other way counts as inactive or inconclusive.

Assays:
[1] = target: Glutathione peroxidase 1 (Homo sapiens) (UniProt P07203); experiment: Primary qHTS Assay for Inhibitors of Recombinant Selenoprotein Glutathione Peroxidase 1 (GPX1) (AID 1845191); further: nearly all actives have a fitted effect of over 65% in size
Glutathione peroxidase 1 (Homo sapiens), sequence (P07203 whole entry, looked up): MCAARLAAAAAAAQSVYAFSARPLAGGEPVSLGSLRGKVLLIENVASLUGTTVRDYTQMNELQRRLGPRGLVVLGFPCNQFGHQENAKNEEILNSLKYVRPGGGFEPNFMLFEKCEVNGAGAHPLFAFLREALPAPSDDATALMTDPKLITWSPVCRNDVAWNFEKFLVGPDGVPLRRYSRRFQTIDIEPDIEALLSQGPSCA
Outline: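 GR-coupled readout: NADPH consumption tracked by fluorescence, ex 340/em 450 nm, at t=0 and after 15 min at RT. Final mix 10 nM GPX1, 1 mM GSH, 0.5 mM CHP, 0.5 mM NADPH, 100 nM GR, 0.01% BSA, following 30 min enzyme–compound preincubation.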

[2] = target: Phospholipid hydroperoxide glutathione peroxidase GPX4 (Homo sapiens) (UniProt P36969); experiment: Primary qHTS Assay for Inhibitors of Recombinant Selenoprotein Glutathione Peroxidase 4 (GPX4) (AID 1845192); further: nearly all actives have a fitted effect of over 65% in size; further: potency means the concentration at half of the fitted maximal effect; on activity change, negative = inhibition: series mostly up to about 50 µM
Phospholipid hydroperoxide glutathione peroxidase GPX4 (Homo sapiens), sequence (P36969 whole entry, looked up): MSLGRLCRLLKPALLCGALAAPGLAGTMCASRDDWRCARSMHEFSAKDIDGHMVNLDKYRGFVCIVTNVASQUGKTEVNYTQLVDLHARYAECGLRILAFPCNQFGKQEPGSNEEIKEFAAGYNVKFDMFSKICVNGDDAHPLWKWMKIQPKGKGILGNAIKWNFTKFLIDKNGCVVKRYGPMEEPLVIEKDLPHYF
Outline: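 Steps: GPX4 plus compound, 30 min RT; add GR/GSH/NADPH master mix; start with cumene hydroperoxide; read 340/450 nm fluorescence at 0 and 15 min. Finals were 200 nM GPX4, 1 mM GSH, 0.5 mM CHP, 0.5 mM NADPH, 100 nM GR.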

[3] = target: Luciferin 4-monooxygenase (Photinus pyralis) (UniProt P08659); experiment: Primary firefly luciferase (FLuc) qHTS assay for identification of artifact compounds. (AID 1845220); further: nearly all actives have a fitted effect of over 60% in size; further: potency means the concentration at half of the fitted maximal effect; on activity change, negative = inhibition: series mostly up to about 54 µM
Outline: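 D-luciferin and ATP (10 uM each, final) in Tris acetate buffer pH 7.6 were incubated with compounds for 15 min at room temperature. The reaction was started with 10 nM Photinus pyralis luciferase and luminescence read after 5 min. Percent inhibition was fitted to a 4-parameter Hill equation.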

[4] = Primary fluorescence-based thiol-reactive (MSTI) qHTS assay for identification of artifact compounds. (AID 1845221); further: nearly all actives have a fitted effect of over 65% in size; further: potency means the concentration at half of the fitted maximal effect;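 on activity change, negative = thiol reactive: series mostly up to about 54 µM; thiol-reactive compounds lower the probe fluorescence signal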
Outline: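 Probe: MSTI 4 uM, PBS pH 7.4, 2% DMSO. Incubation 1 h, RT, light-protected. Readout fluorescence 525/598 nm.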

[5] = test system: Nanoluciferase (engineered Oplophorus gracilirostris luciferase); experiment: Primary Nanoluciferase (NLuc) qHTS assay for identification of artifact compounds. (AID 1845222); further: series mostly up to about 54 µM
Outline: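 Diluted conditioned medium from NLuc-expressing S16 cells treated with compounds for 15 min at room temperature, then Nano-Glo substrate added; luminescence read after 5 min. Percent inhibition versus no-enzyme and DMSO controls fitted to 4-parameter Hill equation.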

[6] = Primary redox qHTS assay for identification of artifact compounds. (AID 1845223)
Outline: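 Redox-cycling detection via DTT (250 uM final) oxidation coupled to Amplex Red (25 uM)/HRP (250 mU/mL) in HBSS. 15 min preincubation plus 30 min after DTT, room temperature. Ex/Em 525/598 nm; 4-parameter Hill fit against DMSO and 10 uM DA3003.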

For `ClC1C(Cl)C(Cl)C(Cl)C(Cl)C1Cl` (stereo not drawn), the Potency [1] was “inactive” and the Potency [2] was “inactive”.
With `CC(N)[C@H](O)c1ccc(O)c(O)c1` (stereo partly drawn) the Potency [1] was “inactive” and the Potency [2] was “inactive”.
With `Cc1o[nH]c(=O)c1CC(N)C(=O)O` (stereo not drawn) the Potency [1] was “inactive” and the Potency [2] was “inactive”.
With `Oc1ccc2c3c1O[C@H]1[C@H](N(CCCl)CCCl)CC[C@@]4(O)[C@@H](C2)N(CC2CC2)CC[C@]314` the outcome [1] was “inactive [at 9.52 µM]”, the activity change, negative = inhibition [2] was -3.35% [at 9.73 µM] and the outcome [3] was “inactive [at 11.6 µM]”. The activity change, negative = thiol reactive [4] was 7.36% [at 11.5 µM], the activity, negative = inhibition [5] was 1.59% [at 11.6 µM] and the redox activity (% of DA3003) [6] was -0.579% [at 11.5 µM].
For `CC(C)C1(OO)C=C2C(=O)CC3C(C)(C(=O)O)CCCC3(C)C2CC1` (stereo not drawn), the Potency [1] was “inactive”, the Potency [2] was “inactive” and the Potency [3] was “inactive”. For the same compound, the Potency [4] was “inactive”, the outcome [5] was “inactive” and the outcome [6] was “inactive”.
With `C[C@H](NC(=O)Cc1cc(F)cc(F)c1)C(=O)N[C@@H]1N=C(c2ccccc2)c2ccccc2N(C)C1=O` the Potency [1] was “inactive”, the Potency [2] was “inactive” and the Potency [3] was “inactive”. For the same compound, the Potency [4] was “inactive”, the outcome [5] was “inactive” and the outcome [6] was “inactive”.
With `O=c1ccc2[nH]cc(C3=CCNCC3)c2[nH]1` the Potency [1] was “inactive” and the Potency [2] was “inactive”.
In the case of `COC1CC(OC2CCC3(C)C(=CCC4C3CCC3(C)C(C(C)OC5OC(COC6OC(CO)C(O)C(O)C6O)C(O)C(O)C5O)CCC43O)C2)OC(C)C1OC1OC(C)C(O)C(OC)C1O` (stereo not drawn), the Potency [1] is reported as “inactive”, the Potency [2] is reported as “inactive” and the outcome [3] is reported as “inactive [at 11.6 µM]”. For the same compound, the activity change, negative = thiol reactive [4] was 0.542% [at 11.5 µM] and the activity, negative = inhibition [5] was 2.42% [at 11.6 µM].
In the case of `CC(C)(C)c1cc(C(C)(C)C)c2c(c1)C(O)(C(F)(F)F)C(=O)O2` (stereo not drawn), the Potency [1] is reported as “inactive”, the Potency [2] is reported as “inactive” and the Potency [3] is reported as “inactive”. For the same compound, the Potency [4] was 9.47 µM (active) and the outcome [5] was “inactive”.
In the case of `C=C[C@H]1[C@H](O[C@@H]2O[C@H](CO)[C@@H](O)[C@H](O)[C@H]2O)OC=C2C(=O)OCC[C@H]21`, the Potency [1] is reported as “inactive”, the Potency [2] is reported as “inactive” and the Potency [3] is reported as “inactive”. The Potency [4] was “inactive”, the outcome [5] was “inactive” and the outcome [6] was “inactive”.
For `CCOc1ccccc1-n1c(C(C)N2CCN(C(=O)COc3ccc(Cl)cc3)CC2)nc2ccccc2c1=O` (stereo not drawn), the Potency [1] was “inactive”, the Potency [2] was “inactive” and the Potency [3] was “inactive”. For the same compound, the Potency [4] was “inactive” and the outcome [5] was “inactive”.
For `CO[C@H]1[C@H](O)[C@H](O[C@H]2CC[C@]3(C)C4CC[C@]5(C)[C@H](C6=CC(=O)OC6)CC[C@]5(O)C4CC[C@@H]3C2)O[C@@H](C)[C@@H]1O` (stereo partly drawn), the Potency [1] was “inactive”, the Potency [2] was “inactive” and the Potency [3] was 7.38 µM (active). The Potency [4] was “inactive” and the outcome [5] was “inactive”.
For `CO[C@@H]1[C@H](O)[C@@H](O[C@@H]2C[C@H]3CC[C@@H]4C(CC[C@]5(C)[C@@H](C6=CC(=O)OC6)CC[C@]45O)[C@@]3(C)[C@H](O)C2)O[C@H](C)[C@@H]1O[C@@H]1O[C@H](CO)[C@@H](O)[C@H](O)[C@H]1O` (stereo partly drawn), the Potency [1] was “inactive”, the Potency [2] was “inactive” and the Potency [3] was “inactive”. For the same compound, the Potency [4] was “inactive” and the outcome [5] was “inactive”.
With `Ic1ccccc1CNC1C2CCN(CC2)C1C(c1ccccc1)c1ccccc1` (stereo not drawn) the Potency [1] was “inactive” and the Potency [2] was “inactive”.
For `OCc1cnc[nH]1`, the Potency [1] was “inactive” and the Potency [2] was “inactive”.
With `CCCCCOc1cc2c(cc1-c1cc(/C=C/C(=O)O)ccc1O)C(C)(C)CCC2(C)C` the Potency [1] was “inactive”, the Potency [2] was “inactive” and the Potency [3] was “inactive”. The Potency [4] was “inactive” and the outcome [5] was “inactive”.
With `C[C@]12CC[C@H]3[C@@H](CC[C@@]45O[C@@H]4C(O)=C(C#N)C[C@]35C)[C@@H]1CC[C@@H]2O` the Potency [1] was “inactive” and the Potency [2] was “inactive”.
In the case of `C[N+]1(C)C2CCC1CC(OC(=O)c1c[nH]c3ccccc13)C2` (stereo not drawn), the Potency [1] is reported as “inactive” and the Potency [2] is reported as “inactive”.
For `C[C@@]12C[C@@H](c3ccoc3)OC(=O)C1CC[C@]1(C)[C@H]2[C@H]2C=C[C@]1(O)C(=O)O2` (stereo partly drawn), the Potency [1] was “inactive”, the Potency [2] was “inactive” and the Potency [3] was “inactive”. The Potency [4] was “inactive”, the outcome [5] was “inactive” and the outcome [6] was “inactive”.
In the case of `O=C(C[C@@H]1NCCC[C@H]1O)Cn1cnc2cc(Br)c(Cl)cc2c1=O`, the Potency [1] is reported as “inactive” and the Potency [2] is reported as 17.8 µM (active).
With `COC(=O)C12C(=O)C(C)(O)C(=O)C1(C)C(C)=CC1C34CCC(OC3=O)C(C)(CO)C4CCC12C` (stereo not drawn) the Potency [1] was “inactive”, the Potency [2] was “inactive” and the Potency [3] was “inactive”. For the same compound, the Potency [4] was 2.6 µM (active) and the outcome [5] was “inactive”.
For `CCN1C[C@]2(COC(=O)c3ccccc3N3C(=O)C[C@H](C)C3=O)CC[C@H](OC)[C@@]34[C@@H]5C[C@H]6[C@H](OC)[C@@H]5[C@](O)(C[C@@H]6OC)[C@](O)([C@@H](OC)[C@H]23)[C@@H]14`, the Potency [1] was “inactive”, the Potency [2] was “inactive” and the Potency [3] was “inactive”. The Potency [4] was “inactive”, the outcome [5] was “inactive” and the outcome [6] was “inactive”.
In the case of `CCN1C[C@]2(OC(=O)c3ccccc3NC(C)=O)CC[C@H](OC)[C@@]34[C@@H]2C[C@@H]([C@@H]13)[C@@]1(O)C[C@H](OC)[C@H]2C[C@@H]4[C@]1(O)[C@H]2OC`, the Potency [1] is reported as “inactive”, the Potency [2] is reported as “inactive” and the Potency [3] is reported as “inactive”. The Potency [4] was “inactive” and the outcome [5] was “inactive”.
With `CN1[C@@H]2CC[C@H]1CC(OC(=O)C1C=Nc3ccccc31)C2` (stereo partly drawn) the Potency [1] was “inactive”, the Potency [2] was “inactive” and the Potency [3] was “inactive”. For the same compound, the Potency [4] was “inactive”, the outcome [5] was “inactive” and the outcome [6] was “inactive”.
In the case of `Oc1ccc2c3c1O[C@H]1[C@@H](O)CC[C@@]4(O)[C@@H](C2)N(CC2CCC2)CC[C@]314`, the Potency [1] is reported as “inactive” and the Potency [2] is reported as “inactive”.
For `C/C=C(\C)C(=O)OC1C(C)OC(OC2C(C)OC(OC3CCC4(C)C(=CCC5C4CCC4(C)C(C(C)OC6OC(COC7OC(CO)C(O)C(O)C7O)C(O)C(O)C6O)CCC54O)C3)CC2OC)C(O)C1OC` (stereo not drawn), the Potency [1] was “inactive”, the Potency [2] was “inactive” and the outcome [3] was “inactive [at 11.6 µM]”. The activity change, negative = thiol reactive [4] was 16.4% [at 11.5 µM], the activity, negative = inhibition [5] was 0% [at 11.6 µM] and the redox activity (% of DA3003) [6] was -7.77% [at 11.5 µM].
